# Test results from ChEMBL document CHEMBL1961873, “Compounds: GSK PKIS; Assays: Nanosyn kinase panel” (2012).
# Key:
# [1] = target: Sphingosine kinase 1 (Homo sapiens) (UniProt Q9NYA1); conditions: at 1 µM;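 also: mean SPHK1 inhibition value reported from the GSK PKIS kinase panel screen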
# [2] = target: T1, Sphingosine kinase 2 (Homo sapiens) (UniProt Q9NRA0); conditions: at 0.1 µM
# T1 sequence (whole entry): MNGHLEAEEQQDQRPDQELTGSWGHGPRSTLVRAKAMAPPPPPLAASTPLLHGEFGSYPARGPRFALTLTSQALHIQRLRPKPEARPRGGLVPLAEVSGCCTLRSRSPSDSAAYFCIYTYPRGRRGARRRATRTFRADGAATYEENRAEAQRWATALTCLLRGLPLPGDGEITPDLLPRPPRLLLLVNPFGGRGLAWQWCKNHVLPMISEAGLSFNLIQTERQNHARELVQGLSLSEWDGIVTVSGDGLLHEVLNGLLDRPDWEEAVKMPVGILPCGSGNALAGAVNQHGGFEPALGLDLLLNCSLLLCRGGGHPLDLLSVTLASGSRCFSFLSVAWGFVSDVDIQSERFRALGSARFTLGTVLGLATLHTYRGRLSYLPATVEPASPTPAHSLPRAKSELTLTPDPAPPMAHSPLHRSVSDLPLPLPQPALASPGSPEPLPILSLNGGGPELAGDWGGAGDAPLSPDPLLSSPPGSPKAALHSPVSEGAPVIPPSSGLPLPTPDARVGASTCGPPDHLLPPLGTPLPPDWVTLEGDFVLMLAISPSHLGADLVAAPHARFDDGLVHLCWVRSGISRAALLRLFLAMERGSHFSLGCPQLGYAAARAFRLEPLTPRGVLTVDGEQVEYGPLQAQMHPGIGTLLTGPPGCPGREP
# [3] = target: T1, Sphingosine kinase 2 (Homo sapiens); conditions: at 1 µM
# [4] = target: Casein kinase II subunit alpha (Homo sapiens) (UniProt P68400); conditions: at 0.1 µM
# Chain of Casein kinase II subunit alpha (Homo sapiens) (P68400 whole entry, looked up): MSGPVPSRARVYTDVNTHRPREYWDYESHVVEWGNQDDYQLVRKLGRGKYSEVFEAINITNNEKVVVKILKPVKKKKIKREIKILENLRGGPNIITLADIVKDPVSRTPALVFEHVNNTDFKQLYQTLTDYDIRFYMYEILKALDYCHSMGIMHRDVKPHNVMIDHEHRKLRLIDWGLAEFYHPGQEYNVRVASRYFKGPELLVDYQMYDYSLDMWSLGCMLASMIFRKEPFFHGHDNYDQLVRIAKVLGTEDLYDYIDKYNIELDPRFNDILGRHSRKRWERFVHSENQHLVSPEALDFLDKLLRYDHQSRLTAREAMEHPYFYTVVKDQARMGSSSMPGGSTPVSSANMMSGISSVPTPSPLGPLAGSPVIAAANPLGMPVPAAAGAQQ
# [5] = target: Casein kinase II subunit alpha (Homo sapiens) (UniProt P68400); conditions: at 1 µM
# [6] = target: T2, Inhibitor of nuclear factor kappa-B kinase subunit alpha (Homo sapiens) (UniProt O15111); conditions: at 0.1 µM
# T2 sequence (whole entry): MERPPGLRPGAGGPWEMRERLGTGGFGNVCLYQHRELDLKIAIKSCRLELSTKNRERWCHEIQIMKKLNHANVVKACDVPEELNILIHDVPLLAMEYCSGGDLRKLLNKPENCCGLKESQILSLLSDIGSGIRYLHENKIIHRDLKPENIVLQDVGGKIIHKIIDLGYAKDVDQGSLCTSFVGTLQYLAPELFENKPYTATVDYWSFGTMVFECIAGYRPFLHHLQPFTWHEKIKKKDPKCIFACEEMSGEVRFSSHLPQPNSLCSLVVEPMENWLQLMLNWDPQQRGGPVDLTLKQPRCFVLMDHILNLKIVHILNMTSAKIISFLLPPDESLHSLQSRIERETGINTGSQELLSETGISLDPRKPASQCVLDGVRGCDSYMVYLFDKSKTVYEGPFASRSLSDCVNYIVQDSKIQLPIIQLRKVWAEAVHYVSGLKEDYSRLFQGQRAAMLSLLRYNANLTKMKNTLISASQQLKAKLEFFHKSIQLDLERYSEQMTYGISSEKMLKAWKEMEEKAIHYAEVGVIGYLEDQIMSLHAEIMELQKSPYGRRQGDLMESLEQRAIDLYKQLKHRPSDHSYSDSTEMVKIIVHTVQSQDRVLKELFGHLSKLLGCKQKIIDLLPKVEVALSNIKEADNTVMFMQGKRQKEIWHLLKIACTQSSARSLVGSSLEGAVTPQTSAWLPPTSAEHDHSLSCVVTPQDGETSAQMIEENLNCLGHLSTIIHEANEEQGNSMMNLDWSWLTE
# [7] = target: T2, Inhibitor of nuclear factor kappa-B kinase subunit alpha (Homo sapiens); conditions: at 1 µM
# [8] = target: T3, Inhibitor of nuclear factor kappa-B kinase subunit beta (Homo sapiens) (UniProt O14920); conditions: at 0.1 µM
# T3 sequence (whole entry): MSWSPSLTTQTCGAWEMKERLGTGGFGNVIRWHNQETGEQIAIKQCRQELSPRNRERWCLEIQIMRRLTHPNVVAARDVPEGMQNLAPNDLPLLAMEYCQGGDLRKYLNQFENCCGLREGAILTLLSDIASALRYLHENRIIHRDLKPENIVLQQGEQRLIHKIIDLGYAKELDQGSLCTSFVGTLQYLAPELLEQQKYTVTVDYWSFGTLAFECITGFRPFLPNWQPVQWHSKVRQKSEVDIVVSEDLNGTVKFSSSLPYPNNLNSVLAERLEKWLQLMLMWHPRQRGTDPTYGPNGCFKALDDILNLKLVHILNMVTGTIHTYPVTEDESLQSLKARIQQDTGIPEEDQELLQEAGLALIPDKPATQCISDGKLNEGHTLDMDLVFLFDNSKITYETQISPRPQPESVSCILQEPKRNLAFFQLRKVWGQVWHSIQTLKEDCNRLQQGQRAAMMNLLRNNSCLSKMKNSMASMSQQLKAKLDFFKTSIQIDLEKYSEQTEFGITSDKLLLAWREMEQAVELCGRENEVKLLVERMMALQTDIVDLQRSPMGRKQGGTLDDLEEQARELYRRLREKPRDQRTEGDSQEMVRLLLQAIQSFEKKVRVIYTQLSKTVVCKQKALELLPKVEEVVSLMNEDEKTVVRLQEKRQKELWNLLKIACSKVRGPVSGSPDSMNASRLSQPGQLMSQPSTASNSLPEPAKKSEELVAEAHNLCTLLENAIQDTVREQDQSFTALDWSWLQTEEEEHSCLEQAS
# [9] = target: T3, Inhibitor of nuclear factor kappa-B kinase subunit beta (Homo sapiens); conditions: at 1 µM
# [10] = target: T4, Inhibitor of nuclear factor kappa-B kinase subunit epsilon (Homo sapiens) (UniProt Q14164); conditions: at 0.1 µM
# T4 sequence (whole entry): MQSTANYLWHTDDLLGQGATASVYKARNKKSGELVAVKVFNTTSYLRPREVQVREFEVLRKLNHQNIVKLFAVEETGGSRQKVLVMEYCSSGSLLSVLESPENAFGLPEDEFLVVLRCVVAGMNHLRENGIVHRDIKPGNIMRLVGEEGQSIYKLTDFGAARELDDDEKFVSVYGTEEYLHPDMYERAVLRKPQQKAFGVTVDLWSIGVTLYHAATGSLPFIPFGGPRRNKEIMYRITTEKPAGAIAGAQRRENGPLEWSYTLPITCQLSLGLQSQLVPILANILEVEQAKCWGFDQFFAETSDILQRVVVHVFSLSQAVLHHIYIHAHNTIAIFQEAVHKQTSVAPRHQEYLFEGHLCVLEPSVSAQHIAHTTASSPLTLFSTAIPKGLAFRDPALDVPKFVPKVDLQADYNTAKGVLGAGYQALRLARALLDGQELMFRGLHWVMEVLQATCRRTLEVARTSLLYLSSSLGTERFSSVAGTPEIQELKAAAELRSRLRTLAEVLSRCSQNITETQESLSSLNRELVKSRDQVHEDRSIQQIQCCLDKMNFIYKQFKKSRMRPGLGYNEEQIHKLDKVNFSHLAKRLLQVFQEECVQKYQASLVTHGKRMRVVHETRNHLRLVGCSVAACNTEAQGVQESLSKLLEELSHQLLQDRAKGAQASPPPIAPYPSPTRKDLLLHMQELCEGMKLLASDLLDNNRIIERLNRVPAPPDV
# [11] = target: T4, Inhibitor of nuclear factor kappa-B kinase subunit epsilon (Homo sapiens); conditions: at 1 µM
# [12] = target: T5, Serine/threonine-protein kinase Nek1 (Homo sapiens) (UniProt Q96PY6); conditions: at 0.1 µM
# T5 sequence (whole entry): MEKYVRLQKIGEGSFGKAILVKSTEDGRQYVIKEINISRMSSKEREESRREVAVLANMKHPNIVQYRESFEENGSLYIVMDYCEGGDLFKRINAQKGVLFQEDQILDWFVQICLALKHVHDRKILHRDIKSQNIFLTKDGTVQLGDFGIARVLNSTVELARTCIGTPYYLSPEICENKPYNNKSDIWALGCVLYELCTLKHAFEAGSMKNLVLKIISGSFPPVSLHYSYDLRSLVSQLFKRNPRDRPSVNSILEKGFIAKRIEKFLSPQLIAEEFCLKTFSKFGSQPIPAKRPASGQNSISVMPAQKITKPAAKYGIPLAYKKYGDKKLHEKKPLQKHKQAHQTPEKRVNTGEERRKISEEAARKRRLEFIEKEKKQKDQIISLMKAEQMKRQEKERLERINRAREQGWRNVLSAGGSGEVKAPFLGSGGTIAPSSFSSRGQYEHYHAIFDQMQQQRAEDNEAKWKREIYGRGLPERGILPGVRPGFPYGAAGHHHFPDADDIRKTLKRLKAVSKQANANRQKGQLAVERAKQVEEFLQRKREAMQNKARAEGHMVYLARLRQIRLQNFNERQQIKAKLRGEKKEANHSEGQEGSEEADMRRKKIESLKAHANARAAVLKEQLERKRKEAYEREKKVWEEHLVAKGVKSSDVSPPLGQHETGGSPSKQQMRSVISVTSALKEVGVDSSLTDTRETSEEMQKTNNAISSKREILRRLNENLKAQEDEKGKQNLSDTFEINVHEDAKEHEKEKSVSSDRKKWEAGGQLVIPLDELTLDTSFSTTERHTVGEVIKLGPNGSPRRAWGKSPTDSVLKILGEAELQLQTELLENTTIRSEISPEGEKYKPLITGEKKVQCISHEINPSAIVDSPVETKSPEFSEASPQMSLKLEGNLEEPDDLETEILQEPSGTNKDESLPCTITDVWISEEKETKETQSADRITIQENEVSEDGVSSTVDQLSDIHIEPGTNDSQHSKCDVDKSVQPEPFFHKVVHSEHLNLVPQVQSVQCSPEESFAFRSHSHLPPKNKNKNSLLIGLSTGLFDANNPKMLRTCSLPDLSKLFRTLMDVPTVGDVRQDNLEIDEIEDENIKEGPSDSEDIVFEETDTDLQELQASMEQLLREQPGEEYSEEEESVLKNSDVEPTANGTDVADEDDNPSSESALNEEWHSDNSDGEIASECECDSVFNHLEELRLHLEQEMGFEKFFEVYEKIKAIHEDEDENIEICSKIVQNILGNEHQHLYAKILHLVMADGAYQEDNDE
# [13] = target: T5, Serine/threonine-protein kinase Nek1 (Homo sapiens); conditions: at 1 µM
# [14] = target: T6, Serine/threonine-protein kinase Nek2 (Homo sapiens) (UniProt P51955); conditions: at 0.1 µM
# T6 sequence (whole entry): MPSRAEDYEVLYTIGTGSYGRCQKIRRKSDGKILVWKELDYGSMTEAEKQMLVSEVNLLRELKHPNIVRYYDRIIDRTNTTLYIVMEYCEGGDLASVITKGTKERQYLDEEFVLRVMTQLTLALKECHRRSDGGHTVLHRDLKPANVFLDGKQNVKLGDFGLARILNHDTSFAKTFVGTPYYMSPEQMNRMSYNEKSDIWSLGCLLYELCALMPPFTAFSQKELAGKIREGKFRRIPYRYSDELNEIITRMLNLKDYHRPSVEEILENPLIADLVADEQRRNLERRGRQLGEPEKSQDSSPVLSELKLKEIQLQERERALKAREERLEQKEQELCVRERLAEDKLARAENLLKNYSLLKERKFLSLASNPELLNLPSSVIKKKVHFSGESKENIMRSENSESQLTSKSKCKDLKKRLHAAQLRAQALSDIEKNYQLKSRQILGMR
# [15] = target: T6, Serine/threonine-protein kinase Nek2 (Homo sapiens); conditions: at 1 µM
# [16] = target: Serine/threonine-protein kinase Nek6 (Homo sapiens) (UniProt Q9HC98); conditions: at 0.1 µM
# Chain of Serine/threonine-protein kinase Nek6 (Homo sapiens) (Q9HC98 whole entry): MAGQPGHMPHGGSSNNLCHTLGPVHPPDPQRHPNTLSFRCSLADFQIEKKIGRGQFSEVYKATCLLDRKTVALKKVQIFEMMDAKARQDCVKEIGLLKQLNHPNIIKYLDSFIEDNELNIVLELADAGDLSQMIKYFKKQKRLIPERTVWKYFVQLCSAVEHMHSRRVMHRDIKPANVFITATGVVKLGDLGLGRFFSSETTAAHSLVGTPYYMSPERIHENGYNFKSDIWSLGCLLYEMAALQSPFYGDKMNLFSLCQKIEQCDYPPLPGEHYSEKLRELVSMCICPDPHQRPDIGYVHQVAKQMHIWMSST
# [17] = target: Serine/threonine-protein kinase Nek6 (Homo sapiens) (UniProt Q9HC98); conditions: at 1 µM
# [18] = target: Serine/threonine-protein kinase Nek7 (Homo sapiens) (UniProt Q8TDX7); conditions: at 0.1 µM
# Chain of Serine/threonine-protein kinase Nek7 (Homo sapiens) (Q8TDX7 whole entry, looked up): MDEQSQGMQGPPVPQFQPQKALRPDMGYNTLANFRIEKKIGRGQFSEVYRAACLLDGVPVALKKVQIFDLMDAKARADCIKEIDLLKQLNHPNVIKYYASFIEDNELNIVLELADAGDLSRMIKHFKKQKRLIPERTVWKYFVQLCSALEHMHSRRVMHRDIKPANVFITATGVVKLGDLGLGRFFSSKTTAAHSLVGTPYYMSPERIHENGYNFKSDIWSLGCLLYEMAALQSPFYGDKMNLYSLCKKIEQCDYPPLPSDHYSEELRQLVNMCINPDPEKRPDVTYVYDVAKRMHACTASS
# [19] = target: Serine/threonine-protein kinase Nek7 (Homo sapiens) (UniProt Q8TDX7); conditions: at 1 µM
# [20] = target: T7, Serine/threonine-protein kinase Nek9 (Homo sapiens) (UniProt Q8TD19); conditions: at 0.1 µM;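 also: reported value is the mean percent inhibition of NEK9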
# T7 sequence (whole entry): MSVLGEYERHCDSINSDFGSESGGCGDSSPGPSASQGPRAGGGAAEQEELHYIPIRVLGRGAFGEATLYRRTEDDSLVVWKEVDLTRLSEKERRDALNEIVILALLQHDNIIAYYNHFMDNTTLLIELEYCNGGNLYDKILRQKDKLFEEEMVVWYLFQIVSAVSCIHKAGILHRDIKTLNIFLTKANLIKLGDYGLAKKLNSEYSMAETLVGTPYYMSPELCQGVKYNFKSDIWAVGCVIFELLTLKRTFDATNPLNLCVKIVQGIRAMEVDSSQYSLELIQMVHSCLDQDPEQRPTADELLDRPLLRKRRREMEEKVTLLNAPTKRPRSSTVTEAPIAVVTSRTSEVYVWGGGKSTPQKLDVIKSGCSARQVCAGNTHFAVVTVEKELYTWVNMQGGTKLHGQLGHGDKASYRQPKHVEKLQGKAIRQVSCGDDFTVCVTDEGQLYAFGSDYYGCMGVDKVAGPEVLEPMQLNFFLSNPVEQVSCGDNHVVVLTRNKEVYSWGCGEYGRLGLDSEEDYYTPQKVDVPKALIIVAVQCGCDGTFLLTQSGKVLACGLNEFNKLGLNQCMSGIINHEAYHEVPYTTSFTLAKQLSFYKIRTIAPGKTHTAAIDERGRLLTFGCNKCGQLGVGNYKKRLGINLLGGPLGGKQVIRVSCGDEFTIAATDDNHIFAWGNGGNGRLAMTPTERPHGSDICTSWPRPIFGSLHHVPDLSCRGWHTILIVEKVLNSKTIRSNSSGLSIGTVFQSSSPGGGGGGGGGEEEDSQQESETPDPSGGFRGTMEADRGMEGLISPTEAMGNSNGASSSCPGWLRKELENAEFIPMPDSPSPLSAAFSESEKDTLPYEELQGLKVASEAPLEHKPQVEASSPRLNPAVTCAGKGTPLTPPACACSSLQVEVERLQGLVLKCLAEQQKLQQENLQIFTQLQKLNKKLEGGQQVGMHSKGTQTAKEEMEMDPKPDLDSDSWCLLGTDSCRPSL
# Chain of Sphingosine kinase 1 (Homo sapiens) (Q9NYA1 whole entry): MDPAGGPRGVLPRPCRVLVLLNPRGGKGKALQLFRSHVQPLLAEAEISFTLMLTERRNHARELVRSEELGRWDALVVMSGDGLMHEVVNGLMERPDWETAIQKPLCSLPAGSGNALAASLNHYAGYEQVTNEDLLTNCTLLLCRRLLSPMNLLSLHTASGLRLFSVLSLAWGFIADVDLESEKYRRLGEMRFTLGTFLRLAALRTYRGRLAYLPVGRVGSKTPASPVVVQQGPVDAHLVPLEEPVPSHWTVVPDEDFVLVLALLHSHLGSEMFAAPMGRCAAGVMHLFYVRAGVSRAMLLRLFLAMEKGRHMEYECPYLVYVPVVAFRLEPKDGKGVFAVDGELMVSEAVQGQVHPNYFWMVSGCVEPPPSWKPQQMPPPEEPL
structure (smiles),measurement,setting,value
Fc1ccc(-c2ncn(C3CCNCC3)c2-c2ccnc(Oc3ccc(Oc4ccccc4)cc3)n2)cc1,inhibition,[1],-0.85%
same,inhibition,[2],-0.41%
same,inhibition,[3],-0.56%
same,inhibition,[4],4.31%
same,inhibition,[5],4.14%
same,inhibition,[6],4.44%
same,inhibition,[7],5.03%
same,inhibition,[8],5.84%
same,inhibition,[9],6.14%
same,inhibition,[10],7.47%
same,inhibition,[11],6.34%
same,inhibition,[12],1.09%
same,inhibition,[13],1.58%
same,inhibition,[14],5.87%
same,inhibition,[15],3.38%
same,inhibition,[16],-2.46%
same,inhibition,[17],2.86%
same,inhibition,[18],3.94%
same,inhibition,[19],9.34%
same,inhibition,[20],4.61%
